Experimental findings from the supplement of paper PMC6555819 are described below.

For this test, the system named is PPARa:RXRa (NR concentration 270 nM, RXRa partner concentration 90 nM). Kind of test: PBM binding z-score (relative to random genomic background probes); higher = stronger binding; sequences stand for … in GC…GCGATTGACAGCGTAGAATGAAGG
The procedure, abridged: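 Probes were double-stranded and carried 34-nt variable regions with direct-repeat seeds, single-nucleotide variants, half-site ablations and random human genomic background sequences, printed on custom Agilent 4×180K protein-binding microarrays. Arrays were incubated 1 h with ligand-free nuclear receptor dimers in PBS pH 7.4, 2% milk, 0.02% Triton X-100, 1 mM DTT, 0.2 mg/mL BSA and 0.4 mg/ml salmon testes DNA. Antibodies against each partner (one per run) detected binding, and scanned fluorescence was regression-normalized. Binding z-scores use the random background probes as reference.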
Sequence GCAGACAGGTGAAACGCAGATAACTCAGGGTGGC yielded a PBM binding z-score of 0.654. Take AGAATGAGGTTAAGATCACGGAAACAGAATACAT: the PBM binding z-score was determined as 3.74. In the case of ATCGAAAGGTCGTAGGTGAGTATACCCACCCGAA it was 5.14; in that of CCTATTAGTCGACCATAAGGGCAACCGAAGCTCG, 0.539. Under ACAGACAGGTGATGGAGGTAACTCAGGCTATCAT stands 0.109; under TCTAGCAGGCCAGAGGGTCACTCCAGAGGTACGG, 1.91; under AGAACTAGGGCACGCTGAGTTGATAGCAGAGTAG, 3.01. Under CGTCAAAGTTCAAGGTAACTTAACAGAAAGCAGC stands 4.5. With CCTAGCAGGCCAAACTGGGTCACTCAAGGCTTGA, the PBM binding z-score was 3.05. Turning to TAAATGAGGTTATAAGATCAGGGAACGTTGCAAA, the PBM binding z-score came out at 2.85. Turning to CCTACTGGGCCACGAAAGGTCATTAATTCAGTGA, the PBM binding z-score worked out at 4.48. Take GCTGCTAGGTCAACTGATGGACAGCTAAAGCTCG: the PBM binding z-score turned out to be 3.46.

In turn, AATCGGAGGACAAAGGTCAGAGCTACGCCAGTGA registered a PBM binding z-score of 5.18. In the case of TCGAGTAGGTTAGTCGGGGCATTCAGCCAACATA it was 0.44; in that of TCATATAGGTAAACAGGTGAAATTCCGTAAGTTA, 2.32; in that of CGAACTAGGTCATCCAGGACAGTGAGTACATTGA, 4.49.

The sequence ATACCAAGGTGATCGTGAGGTCGCTGATACTAAC came in with a PBM binding z-score of 1.15. In the case of TCGAGTAGGTTCGTCGGGGCATTCAGCCAACATA it was 0.757.

TAGCCTAGGTCAGATAGGGCCAGTATACGCTATA: the PBM binding z-score worked out at 1.59. Sequence CAAACTAGGTCACCGGAAGGTCACAGTCCGCATG gave a PBM binding z-score of 5.9. As for CACACTAGGTCAAGGTCAAAGTCGGTTTGTGCCA, the PBM binding z-score was 5.71. ACTATTAGTTGAGACGAGGGCAACCAATAGGTTG registered a PBM binding z-score of 0.282. As to ATATGTAGGGTAGCTGGGGTCATTCAGACTAGGC, the PBM binding z-score came to 5.28. In the case of CCGAGTAGGATATGGGGCATTCAGGCAACGGTGA it was 1.11; in that of ATCGACAGGTCGTGAGGTGAGTATACAGAAAGGC, 2.14. Take GCGTCTGGGGCATCAGCAGGTTACCATAACTTAA: the PBM binding z-score amounted to 0.996.

Turning to CCGACTGGGGCAAGGCTACCATAACGCACAGCCA, the PBM binding z-score was -0.00984. Under CAAACTAGGTCACCGGTAGGTCAAAGTCCGCATG stands 5.98. Under TCTTGTAGATCAGCAGTTTAAGAAAGCTGGCCAA stands 0.33; under CAGCCTAGGTCAGGCCCAGTATAGGAGGAACGTT, 1.45; under ATATATAGGTTAGCTGGGGTCATTCAGACTAGGC, 5.2. Under GCTTACGGTTCAAAGGTTATAGCATGAATAGAAT stands 5.44. Regarding AGAATGAGGTTACCGAAGATCAGGGAAACGCTTG, the PBM binding z-score is 3.81.

Sequence AGAATGAGGTTATCCGTAGATCAGGGAAGAAAGT yielded a PBM binding z-score of 3.44. Under TGAATGAGGTTAAAGATCAGGGAACGTGGCGTCG stands 4.63; under AGAATGAGGGTATTAAGATCAGGGAATTGCGGTC, 0.659. In turn, CTACCAACGTGAACAAGGTCGTTGATTACTATTC yielded a PBM binding z-score of 1.22. Under ACTAGTCGGTCAGCTGAGGTCACACACAATTCGG stands 4.15; under CCTTGGAGGACAGAAGGTCAGAGCTGTCCGCTTT, 2.23. Regarding TGTCAAGGTTCAAAGGTAACGTAAGTATCCACAC, the PBM binding z-score was 5.
